Reference: PubChem BioAssay AID1159580 (chemical genetic matrix, 2015)
Values joined by “and” are separate entries in the source; they are usually repeats but may differ in a detail not shown here. Identical values can stand only once. The whole screen tested about 5,500 compounds, of which about 2,000 (36%) were called active. Not shown: some 18% with an inconclusive outcome. Cut-off read from the data, not from the text of the source: active = normalized growth mostly below about 0.91 (no sharp cut-off); inconclusive = no clear call, values can overlap the other calls; inactive = mostly above about 0.92. Some of the results follow.

Test: chemical genetic growth profiling, strain panel (AID 1159580);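 note: tested at 20 µM; growth read once vehicle control cultures reached saturation at 30 °C; 1 = growth at the plate median or of vehicle wells; lower values mean less growth of the strain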
Conditions: S. cerevisiae deletion strains, growth OD

Measured: normalized growth

C[C@@H]1C(=O)O[C@H]2[C@H]1CC[C@@]1(C)C=CC(=O)[C@@]3(C)O[C@@]213
inactive: locus YAL013W, strain DEP1, stronger effect = lower value 1 | locus YAL021C, strain ccr4, stronger effect = lower value 1.01 | locus YAL026C, strain drs2, stronger effect = lower value 1.02 | locus YAL030W, strain snc1, stronger effect = lower value 1.01 | locus YBL061C, strain skt5, stronger effect = lower value 1.01 | locus YBR009C, strain hhf1, stronger effect = lower value 1.01 | locus YBR021W, strain FUR4, stronger effect = lower value 1 | locus YBR023C, strain chs3, stronger effect = lower value 1.02 | locus YBR171W, strain sec66, stronger effect = lower value 1.02 | locus YBR229C, strain ROT2, stronger effect = lower value 1.01 | locus YBR231C, strain swc5, stronger effect = lower value 1.02 | locus YBR279W, strain paf1, stronger effect = lower value 1.01 | locus YCL011C, strain gbp2, stronger effect = lower value 1.01 | locus YCL016C, strain dcc1, stronger effect = lower value 1 | locus YCL029C, strain bik1, stronger effect = lower value 1.04 | locus YCL069W, strain vba3, stronger effect = lower value 1.03 | locus YCR088W, strain abp1, stronger effect = lower value 1.01 | locus YDL005C, strain med2, stronger effect = lower value 1.02 | locus YDL035C, strain GPR1, stronger effect = lower value 1.02 | locus YDL040C, strain nat1, stronger effect = lower value 1 | locus YDL074C, strain BRE1, stronger effect = lower value 1.02 | locus YDL101C, strain DUN1, stronger effect = lower value 1.01 | locus YDL134C, strain PPH21, stronger effect = lower value 0.993 | locus YDL185W, strain tfp1, stronger effect = lower value 0.986 | locus YDL192W, strain arf1, stronger effect = lower value 1.01 | locus YDR001C, strain nth1, stronger effect = lower value 1.01 | locus YDR069C, strain doa4, stronger effect = lower value 1.03 | locus YDR101C, strain arx1, stronger effect = lower value 1.01 | locus YDR137W, strain rgp1, stronger effect = lower value 0.982 | locus YDR150W, strain NUM1, stronger effect = lower value 1.01 | locus YDR159W, strain sac3, stronger effect = lower value 1.06 | locus YDR162C, strain NBP2, stronger effect = lower value 1.02 | locus YDR195W, strain ref2 1.01 | locus YDR297W, strain sur2, stronger effect = lower value 1 | locus YDR318W, strain mcm21, stronger effect = lower value 1.02 | locus YDR334W, strain swr1, stronger effect = lower value 1.02 | locus YDR335W, strain msn5, stronger effect = lower value 1.01 | locus YDR388W, stronger effect = lower value 1.01 | locus YDR392W, strain spt3, stronger effect = lower value 0.996 | locus YDR502C, strain sam2, stronger effect = lower value 1.02 | locus YEL003W, strain gim4, stronger effect = lower value 1.01 | locus YEL037C, strain rad23, stronger effect = lower value 1.02 | locus YEL061C, strain CIN8 (second series), stronger effect = lower value 1.01 | locus YEL061C, strain CIN8, stronger effect = lower value 1.01 | locus YER015W, strain faa2, stronger effect = lower value 1.02 | locus YER016W, strain bim1, stronger effect = lower value 1.01 | locus YER110C, stronger effect = lower value 1.01 | locus YER111C, strain swi4, stronger effect = lower value 1.02 | locus YER155C, strain BEM2 (second series), stronger effect = lower value 1.03 | locus YER155C, strain BEM2, stronger effect = lower value 0.996 | locus YER167W, strain BCK2, stronger effect = lower value 1.02 | locus YFR010W, strain ubp6, stronger effect = lower value 1.06 | locus YGL078C, strain dbp3, stronger effect = lower value 1.03 | locus YGL086W, strain mad1, stronger effect = lower value 1.02 | locus YGL167C, strain pmr1, stronger effect = lower value 1.02 | locus YGL173C, strain kem1, stronger effect = lower value 1.02 | locus YGL227W, strain vid30, stronger effect = lower value 1.02 | locus YGL240W, strain doc1, stronger effect = lower value 1.01 | locus YGL248W, strain PDE1, stronger effect = lower value 1.02 | locus YGL253W, strain hxk2, stronger effect = lower value 1.05 | locus YGR078C, strain PAC10, stronger effect = lower value 1.02 | locus YGR135W, strain pre9, stronger effect = lower value 1.03 | locus YGR229C, strain SMI1, stronger effect = lower value 1.02 | locus YGR252W, strain gcn5, stronger effect = lower value 1.06 | locus YHR013C, strain ard1, stronger effect = lower value 0.995 | locus YHR027C, strain rpn1, stronger effect = lower value 1.02 | locus YHR030C, strain SLT2, stronger effect = lower value 1.01 and 1.04 | locus YHR079C, strain IRE1 (second series), stronger effect = lower value 1.02 | locus YHR079C, strain IRE1, stronger effect = lower value 1.04 | locus YHR094C, strain hxt1, stronger effect = lower value 1 | locus YHR129C, strain ARP1, stronger effect = lower value 1.01 | locus YHR142W, strain chs7, stronger effect = lower value 1.02 | locus YHR200W, strain rpn10, stronger effect = lower value 1.02 | locus YIL066C, strain RNR3, stronger effect = lower value 1.02 | locus YIL073C, strain SPO22, stronger effect = lower value 1.05 | locus YIL125W, strain kgd1, stronger effect = lower value 1.03 | locus YIR030C, strain dcg1, stronger effect = lower value 1.02 | locus YJL092W, strain hpr5, stronger effect = lower value 1.02 | locus YJL095W, strain BCK1 (second series), stronger effect = lower value 1.01 | locus YJL095W, strain BCK1, stronger effect = lower value 1.03 | locus YJL115W, strain asf1, stronger effect = lower value 1.02 | locus YJL129C, strain trk1, stronger effect = lower value 1.04 | locus YJL134W, strain LCB3, stronger effect = lower value 1 | locus YJL154C, strain vps35, stronger effect = lower value 1.01 | locus YJL164C, strain tpk1, stronger effect = lower value 1.01 | locus YJL166W, strain qcr8, stronger effect = lower value 1.01 | locus YJL168C, strain set2, stronger effect = lower value 1.01 | locus YJL187C, strain SWE1 (second series), stronger effect = lower value 1.04 | locus YJR043C, strain POL32, stronger effect = lower value 1.02 | locus YJR066W, strain TOR1, stronger effect = lower value 0.959 | locus YJR075W, strain HOC1, stronger effect = lower value 1.02
